Laboratory results taken from PubChem BioAssay (NCATS).
Records with an inconclusive call do not appear. Active and inactive are the calls of the source. Calls follow the shape of the dose curve; as a rule, active = well fitted curve in the direction sought with a large enough effect; inconclusive = small, poorly fitted or top-dose-only effect, or another doubt; inactive = no such curve, though single readings can be large; an effect the other way counts as inactive or inconclusive.

What was measured:
[1] = target: ATP-dependent 6-phosphofructokinase (Trypanosoma brucei brucei) (UniProt O15648); experiment: qHTS Assay to Find Inhibitors of T. brucei phosphofructokinase: hit validation (AID 492961);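 also: luminescence reports ADP formed as PFK phosphorylates fructose-6-phosphate with ATP; % is scaled to controls: 0 for no effect and ±100 for the full control effect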
Sequence of ATP-dependent 6-phosphofructokinase (Trypanosoma brucei brucei) (O15648 whole entry, looked up): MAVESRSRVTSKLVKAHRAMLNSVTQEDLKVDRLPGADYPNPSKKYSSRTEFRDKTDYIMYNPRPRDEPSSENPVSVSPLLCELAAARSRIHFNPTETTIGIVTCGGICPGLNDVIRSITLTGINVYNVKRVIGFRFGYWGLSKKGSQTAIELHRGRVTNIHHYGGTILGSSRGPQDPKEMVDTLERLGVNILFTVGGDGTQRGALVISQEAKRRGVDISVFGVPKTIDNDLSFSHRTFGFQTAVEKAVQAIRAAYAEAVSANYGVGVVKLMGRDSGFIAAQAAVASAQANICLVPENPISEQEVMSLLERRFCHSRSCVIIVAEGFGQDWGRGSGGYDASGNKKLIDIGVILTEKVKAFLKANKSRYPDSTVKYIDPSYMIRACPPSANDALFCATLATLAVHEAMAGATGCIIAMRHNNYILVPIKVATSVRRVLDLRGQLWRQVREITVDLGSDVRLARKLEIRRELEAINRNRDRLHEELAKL
Method in brief: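 ADP-Glo luminescence read-out of ADP formed by 1.25 nM PFK from 0.1 mM ATP and 0.5 mM F6P (TEA pH 8.0, 45 min, RT). Compounds titrated; activity normalized to no-enzyme and full-enzyme controls.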

[2] = qHTS profiling for inhibitors of Plasmodium falciparum proliferation (AID 504749);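 also: 0% = DMSO vehicle and full inhibition = artemisinin control; nearly all actives have a fitted effect of over 60% in size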; conditions: P. falciparum in erythrocytes, SYBR Green DNA, 72 h, at 28.7 µM (top of the series)
Method in brief: (§1)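 Three-day growth assay of blood-stage parasites in erythrocytes (0.3% parasitemia, 2.5% hematocrit) at 37 C, 5% CO2, quantified by SYBR Green DNA staining after overnight detergent lysis.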

3D7 = experiment: as above; conditions: P. falciparum in erythrocytes, SYBR Green DNA, 72 h; series mostly up to 28.7 µM
Method in brief: as §1

AA1029 = experiment: as above; conditions: P. falciparum in erythrocytes, SYBR Green DNA, 72 h; series mostly up to 28.7 µM
Method in brief: as §1

AS120 = experiment: as above; conditions: P. falciparum in erythrocytes, SYBR Green DNA, 72 h; series mostly up to 28.7 µM
Method in brief: as §1

ATS189 = experiment: as above; conditions: P. falciparum in erythrocytes, SYBR Green DNA, 72 h; series mostly up to 28.7 µM
Method in brief: as §1

C2A = experiment: as above; conditions: P. falciparum in erythrocytes, SYBR Green DNA, 72 h; series mostly up to 28.7 µM
Method in brief: as §1

CP185 = experiment: as above; conditions: P. falciparum in erythrocytes, SYBR Green DNA, 72 h; series mostly up to 28.7 µM
Method in brief: as §1

CP191 = experiment: as above; conditions: P. falciparum in erythrocytes, SYBR Green DNA, 72 h; series mostly up to 28.7 µM
Method in brief: as §1

CP192 = experiment: as above; conditions: P. falciparum in erythrocytes, SYBR Green DNA, 72 h; series mostly up to 28.7 µM
Method in brief: as §1

CP194 = experiment: as above; conditions: P. falciparum in erythrocytes, SYBR Green DNA, 72 h; series mostly up to 28.7 µM
Method in brief: as §1

CP211 = experiment: as above; conditions: P. falciparum in erythrocytes, SYBR Green DNA, 72 h; series mostly up to 28.7 µM
Method in brief: as §1

CP217 = experiment: as above; conditions: P. falciparum in erythrocytes, SYBR Green DNA, 72 h; series mostly up to 28.7 µM
Method in brief: as §1

CP237 = experiment: as above; conditions: P. falciparum in erythrocytes, SYBR Green DNA, 72 h; series mostly up to 28.7 µM
Method in brief: as §1

CP238 = experiment: as above; conditions: P. falciparum in erythrocytes, SYBR Green DNA, 72 h; series mostly up to 28.7 µM
Method in brief: as §1

CP247 = experiment: as above; conditions: P. falciparum in erythrocytes, SYBR Green DNA, 72 h; series mostly up to 28.7 µM
Method in brief: as §1

CP252 = experiment: as above; conditions: P. falciparum in erythrocytes, SYBR Green DNA, 72 h; series mostly up to 28.7 µM
Method in brief: as §1

CP286 = experiment: as above; conditions: P. falciparum in erythrocytes, SYBR Green DNA, 72 h; series mostly up to 28.7 µM
Method in brief: as §1

Dd2 = experiment: as above; conditions: P. falciparum in erythrocytes, SYBR Green DNA, 72 h; series mostly up to 28.7 µM
Method in brief: as §1

P94_40 = experiment: as above; conditions: P. falciparum in erythrocytes, SYBR Green DNA, 72 h; series mostly up to 28.7 µM
Method in brief: as §1

Cc1onc(-c2c(F)cccc2Cl)c1C(=O)NC1C(=O)N2C1SC(C)(C)C2C(=O)O (stereo not given)
inactive: Potency [1] | activity, negative = inhibition ([2]; parasite line A) 3.14% | activity, negative = inhibition ([2]; parasite line B) -4.31% | Potency (3D7) | Potency (AA1029) | Potency (AS120) | Potency (ATS189) | Potency (C2A) | Potency (CP185) | Potency (CP191) | Potency (CP192) | Potency (CP194) | Potency (CP211) | Potency (CP217) | Potency (CP237) | Potency (CP238) | Potency (CP247) | Potency (CP252) | Potency (CP286) | Potency (Dd2) | Potency (P94_40)

Nc1nc(F)nc2c1ncn2[C@@H]1O[C@H](CO)[C@@H](O)[C@H]1O
inactive: Potency [1] | activity, negative = inhibition ([2]; parasite line A) 9.43% | activity, negative = inhibition ([2]; parasite line B) 14.2% | Potency (3D7) | Potency (AA1029) | Potency (AS120) | Potency (ATS189) | Potency (C2A) | Potency (CP185) | Potency (CP191) | Potency (CP192) | Potency (CP194) | Potency (CP211) | Potency (CP217) | Potency (CP237) | Potency (CP238) | Potency (CP247) | Potency (CP252) | Potency (CP286) | Potency (Dd2) | Potency (P94_40)

COc1cccc(OC)c1C(=O)NC1C(=O)N2C1SC(C)(C)C2C(=O)O (stereo not given)
inactive: Potency [1] | activity, negative = inhibition ([2]; parasite line A) 11.2% | activity, negative = inhibition ([2]; parasite line B) -9.69% | Potency (3D7) | Potency (AA1029) | Potency (AS120) | Potency (ATS189) | Potency (C2A) | Potency (CP185) | Potency (CP191) | Potency (CP192) | Potency (CP194) | Potency (CP211) | Potency (CP217) | Potency (CP237) | Potency (CP238) | Potency (CP247) | Potency (CP252) | Potency (CP286) | Potency (Dd2) | Potency (P94_40)

CCCCCCCCCCCCCCCC(=O)OCC(COP(=O)(O)OCC[N+](C)(C)C)OC(=O)CCCCCCCCCCCCCCC (stereo not given)
inactive: Potency [1] | activity, negative = inhibition ([2]; parasite line A) -4.13% | activity, negative = inhibition ([2]; parasite line B) 3.84% | Potency (3D7) | Potency (AA1029) | Potency (AS120) | Potency (ATS189) | Potency (C2A) | Potency (CP185) | Potency (CP191) | Potency (CP192) | Potency (CP194) | Potency (CP211) | Potency (CP217) | Potency (CP237) | Potency (CP238) | Potency (CP247) | Potency (CP252) | Potency (CP286) | Potency (Dd2) | Potency (P94_40)

OCCOC[C@H]1O[C@H](OCCO)[C@H](OCCO)[C@@H](OCCO)[C@@H]1OCCO (tested in a mixture with another compound)
inactive: Potency [1] | activity, negative = inhibition ([2]; parasite line A) 3.32% | activity, negative = inhibition ([2]; parasite line B) 1.14% | Potency (3D7) | Potency (AA1029) | Potency (AS120) | Potency (ATS189) | Potency (C2A) | Potency (CP185) | Potency (CP191) | Potency (CP192) | Potency (CP194) | Potency (CP211) | Potency (CP217) | Potency (CP237) | Potency (CP238) | Potency (CP247) | Potency (CP252) | Potency (CP286) | Potency (Dd2) | Potency (P94_40)
